Results on 55 compounds are retold here after ChEMBL document CHEMBL4513216, “Probing the Open Global Health Chemical Diversity Library for Multistage-Active Starting Points for Next-Generation Antimalarials” (ACS Infect Dis, 2020).

Hit rate of the full screen: of about 65,000 compounds, about 2,100 (3.2%) showed an effect of 50% or more. The median lay at about -52%. The sample as a whole holds a higher share of strong results than the screen did.

The subject of the assay is Plasmodium falciparum. Nature of the assay: Screen against P. falciparum Asexual Blood Stage (ABS), at 5uM. The format is functional, Dd2. As to conditions: tested at 5 uM.
Regarding `O=C(NCC1CCS(=O)(=O)C1)N1CCN(c2cnccn2)CC1` (stereo not given), the INHIBITION is given as -123%.
Next, `Cc1nn(C)c(C)c1C1CCCN1C(=O)c1ccc(N(C)C)nc1` (stereo not given): -54.2%.
Next, `COc1ccccc1-c1nccnc1C1CCN(C(C)=O)CC1`: -20.5%.
On to `COc1c(CNCc2ccnc(N3CCCC3)c2)c(C)nn1C`, for which the INHIBITION was -64.4%.
Next, `Cc1noc(CN(C)CC2CCCN(CCc3ccc(Cl)cc3)C2)n1` (stereo not given): -72.6%.
Next, `CCOC(=O)CC1(Nc2nc(C)nc3c2cnn3C)CCCCC1`: -25.2%; `CN(CC1CCN(CCO)CC1)CC(O)c1ccc(F)cc1F` (stereo not given): 56.7%.
The figure for `O=C(c1cccc(Cl)c1)N1CC[C@H]2[C@H]1CCN2CC1CC1` is -55.8%.
In the case of `CS(=O)(=O)NCCCN1CCCC1c1cccc(Br)c1` (stereo not given), the INHIBITION came to 65.4%.
The figure for `COCCN(Cc1sccc1C)C(=O)COc1ccccc1O` is -65.9%; for `Cc1cc2cc(CNC3CCN(CC(=O)N(C)C)CC3)oc2cc1C` it is -159%; for `CN(CC1CC1)c1ccc2ccc(C(=O)NCCc3ccccc3)cn12` it is -46.3%.
In the case of `CCc1ccc(S(=O)(=O)NCC2CCN(c3cnccn3)CC2)s1`, the INHIBITION is -103%.
Next, `CC(=O)N1N=C(COc2ccc3c(c2)OCO3)OC1c1cccc(Cl)c1` (stereo not given): -125%; `CN(C)CC1(O)CCN(S(=O)(=O)c2ccc(Cl)cc2)C1` (stereo not given): 42.9%; `Cc1nc(C(=O)N(C)CC2CCCO2)nn1-c1ccccc1C(C)C` (stereo not given): -143%.
As for `CN(C)S(=O)(=O)N1CC[C@]2(O)CCN(Cc3cccc(C#N)c3)C[C@@H]2C1`, the INHIBITION is -58.1%.
As for `c1nc(N2CCOCC2)ncc1-c1cncn1CCCN1CCCCC1`, the INHIBITION is given as -102%.
Next, `CCN(Cc1noc(CC(C)C)n1)Cc1cc2ccc(F)cc2[nH]c1=O`: -109%; `Cc1nc(O)c2nnn(C[C@H]3CCCN3C(=O)c3ccccc3C)c2n1`: -51%; `O=C(NCC1CCN(Cc2cc3ccccc3[nH]2)C1)C1CCCCC1` (stereo not given): 8.98%.
Next, `COc1cccc(CC2CCCN2Cc2nccn2C)c1` (stereo not given): 52%; `CNC(=O)c1cnc(C=Cc2cc(OC)c(O)c(OC)c2)s1`: -64.8%.
The figure for `Cc1[nH]/c(=N\C(=O)c2csc(NCC(C)C)n2)sc1C` is -31.9%; for `COc1nccnc1N1CCC(C(=O)O)(n2ccc(C(C)(C)C)n2)CC1` it is -5.61%.
On to `Cc1cc(C)nc(N2CCCC(c3nccn3CCCN(C)C)C2)c1` (stereo not given), for which the INHIBITION worked out at 51.7%.
Take `Cc1cccc(N2CCOCC3(C2)CN(c2ccoc2)C(=O)CO3)n1` (stereo not given): the INHIBITION is recorded as 66.9%.
The figure for `O=C(O)[C@@H]1CN(C(=O)c2ccc3[nH]nnc3c2)C[C@H]1c1ccccc1` is -123%; for `c1cncc(-c2noc(CN3CCOC(Cn4cccn4)C3)n2)c1` (stereo not given) it is 10.9%; for `Cc1ccc(C(=O)N(C)CCCc2cnn(C)c2)cc1N1CCNC1=O` it is -86.4%.
On to `CCS(=O)(=O)CC(=O)NC(c1ccccc1)C1CCCC1` (stereo not given), for which the INHIBITION turned out to be -30%.
Next, `CNC(=O)c1cn2cc(-c3ccccc3Cl)n(CC=C(C)C)c(=O)c2n1`: 68.2%; `CS(=O)(=O)N1CCC(c2nc3ccc(-c4cccc(F)c4)cn3n2)CC1`: -44.9%.
The figure for `CN(CCc1ccccc1)Cc1c(C2CCOCC2)[nH]c2ncccc12` is -22.4%; for `CC(C)n1c2ccccc2c2c1cc(C(=O)NCCO)n2C(=O)N(C)C` it is -69.4%.
The figure for `c1ccc2c(c1)CN(c1ncnc3sc4c(c13)CCNC4)CCO2` is -26.7%.
Turning to `Cc1ccc2cccc(S(=O)(=O)N(C)CC3CCN(C)CC3)c2n1`, the INHIBITION amounted to 58.6%.
Next, `O=C(c1ccncc1F)N1Cc2nc(COCC3CC3)oc2C1`: -37.7%; `Cc1nc(NC(C)C)nc2c1CN(Cc1nccn1C)CC2`: -27.4%; `CC(CNC(=O)c1ccc(=O)[nH]n1)N1CCc2ccccc21` (stereo not given): -120%.
The figure for `Cc1cc(NC(=O)CCn2nc(C)c3ccccc32)n(C(C)C)n1` is -75.1%; for `Nc1cc(-c2cccs2)nn(CC(=O)N2CCc3ccccc32)c1=O` it is -13.9%; for `COCCNc1ccc(CC2CCCNC2)cn1` (stereo not given) it is -56.2%.
The figure for `CN(C)C(=O)c1cccc(CN2CCN(CCO)CC2)c1` is 61%.
Consider `CN(C)CC1(O)CCN(C(=O)Cc2ccc3c(c2)CCC3)C1` (stereo not given), for which the INHIBITION is recorded as -116%.
The figure for `O=C(c1cc(Cl)c[nH]1)N1CCCC(c2cc(C(F)(F)F)[nH]n2)C1` (stereo not given) is 20.5%.
The figure for `CC(C)COCC1CN(Cc2ccc3c(c2)OCO3)Cc2ncn(C)c21` (stereo not given) is 38.7%; for `CN(Cc1ccc(-n2cccn2)cc1)c1nc(N)nc2c1CCNCC2` it is 58.4%; for `c1ccc(OCCCNCc2cccs2)nc1` it is 19.1%.
The figure for `CC(C)NC(=O)C1CN(C(=O)NCc2ccccc2)CC12CCOCC2` (stereo not given) is -153%.
As for `CC(C)(CNC(=O)C(C)(C)c1ccccc1F)C(N)=O`, the INHIBITION was -83%.
Next, `CCCn1nc2c(cc1=O)CN(c1ncnc3ccsc13)CC2`: -43%; `CCC[C@@H]1CN(C(=O)c2cc(-c3cccs3)n(C)n2)C[C@H]1N(C)C`: -63%.
Consider `COCc1ccccc1CNC(=O)CN1CCCC1c1noc(C)n1` (stereo not given), for which the INHIBITION came to 51.2%.
The figure for `Fc1ccc(CNCC2OCCc3cn(CC4CC4)nc32)cc1` (stereo not given) is 68.9%.
